# Results: paper PMC11006913
# Numbering of substitutions follows the chain as printed.
# Assays:
# Assay in all cases: PBM; 200 nM protein, PBS
# Settings in all cases: dsDNA, one strand shown
# CRX [1] = target: CRX (Homo sapiens, UniProt O43186 26-111)
# VENTX [2] = target: T1, VENTX (Homo sapiens, UniProt O95231 78-163, R121Q)
# T1 sequence: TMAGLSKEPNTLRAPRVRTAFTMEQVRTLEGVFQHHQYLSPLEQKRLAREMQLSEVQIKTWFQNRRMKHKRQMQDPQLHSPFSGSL
# VENTX [3] = target: T2, VENTX (Homo sapiens, UniProt O95231 78-163, Y115F)
# T2 sequence: T1 sequence with Y38F, Q44R
# CRX [4] = target: CRX (Homo sapiens, UniProt O43186 26-111, E42D)
# CRX (Homo sapiens, UniProt O43186 26-111, E42D), sequence (O43186 26-111 E42D): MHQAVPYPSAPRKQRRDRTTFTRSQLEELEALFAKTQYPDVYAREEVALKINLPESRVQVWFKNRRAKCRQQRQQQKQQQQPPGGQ
# VAX1 [5] = target: VAX1 (Homo sapiens, UniProt Q5SQQ9 86-172)
# VAX1 (Homo sapiens, UniProt Q5SQQ9 86-172), sequence (Q5SQQ9 86-172): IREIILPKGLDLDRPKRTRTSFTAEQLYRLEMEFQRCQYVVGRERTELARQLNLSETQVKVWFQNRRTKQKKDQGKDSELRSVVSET
# VAX1 [6] = target: VAX1 (Homo sapiens, UniProt Q5SQQ9 86-172, T142I)
# VAX1 (Homo sapiens, UniProt Q5SQQ9 86-172, T142I), sequence (Q5SQQ9 86-172 T142I): as the sequence (Q5SQQ9 86-172) above, with T57I counted along it
# CRX [7] = target: CRX (Homo sapiens, UniProt O43186 26-111, R41L)
# CRX (Homo sapiens, UniProt O43186 26-111, R41L), sequence (O43186 26-111 R41L): as the sequence (O43186 26-111 E42D) above, with R16L, D17E counted along it
# VAX1 [8] = target: VAX1 (Homo sapiens, UniProt Q5SQQ9 86-172, K157R)
# VAX1 (Homo sapiens, UniProt Q5SQQ9 86-172, K157R), sequence (Q5SQQ9 86-172 K157R): as the sequence (Q5SQQ9 86-172) above, with K72R counted along it
# HOXB9 [9] = target: HOXB9 (Homo sapiens, UniProt P17482 171-250, T197M)
# HOXB9 (Homo sapiens, UniProt P17482 171-250, T197M), sequence (P17482 171-250 T197M): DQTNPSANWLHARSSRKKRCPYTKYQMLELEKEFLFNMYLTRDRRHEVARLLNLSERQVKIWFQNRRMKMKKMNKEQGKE
# SIX6 [10] = target: T3, SIX6 (Homo sapiens, UniProt O95475 114-200, L167I)
# T3 sequence: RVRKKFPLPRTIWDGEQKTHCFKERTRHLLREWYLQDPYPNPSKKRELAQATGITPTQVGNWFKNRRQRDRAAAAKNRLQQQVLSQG
# SIX6 [11] = target: T4, SIX6 (Homo sapiens, UniProt O95475 114-200, L143V)
# T4 sequence: T3 sequence with L30V, I54L
# ALX4 [12] = target: ALX4 (Homo sapiens, UniProt Q9H161 200-286)
# ALX4 (Homo sapiens, UniProt Q9H161 200-286), sequence (Q9H161 200-286): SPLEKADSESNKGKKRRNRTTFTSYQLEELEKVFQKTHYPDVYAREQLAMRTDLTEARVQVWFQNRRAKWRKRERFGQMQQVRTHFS
# SIX6 [13] = target: T5, SIX6 (Homo sapiens, UniProt O95475 114-200, H141N)
# T5 sequence: T3 sequence with H28N, I54L
# SIX6 [14] = target: T6, SIX6 (Homo sapiens, UniProt O95475 114-200, T165P)
# T6 sequence: T3 sequence with T52P, I54L
# SIX6 [15] = target: T7, SIX6 (Homo sapiens, UniProt O95475 114-200, L167M)
# T7 sequence: T3 sequence with I54M
# SIX6 [16] = target: T8, SIX6 (Homo sapiens, UniProt O95475 114-200, L143M)
# T8 sequence: T3 sequence with L30M, I54L
# SIX6 [17] = target: T9, SIX6 (Homo sapiens, UniProt O95475 114-200, L143I)
# T9 sequence: T3 sequence with L30I, I54L
# ALX4 [18] = target: ALX4 (Homo sapiens, UniProt Q9H161 200-286, Q225E)
# ALX4 (Homo sapiens, UniProt Q9H161 200-286, Q225E), sequence (Q9H161 200-286 Q225E): as the sequence (Q9H161 200-286) above, with Q26E counted along it
# SIX6 [19] = target: T10, SIX6 (Homo sapiens, UniProt O95475 114-200, T165G)
# T10 sequence: T3 sequence with T52G, I54L
# HOXA2 [20] = target: HOXA2 (Homo sapiens, UniProt O43364 129-215, R185T)
# HOXA2 (Homo sapiens, UniProt O43364 129-215, R185T), sequence (O43364 129-215 R185T): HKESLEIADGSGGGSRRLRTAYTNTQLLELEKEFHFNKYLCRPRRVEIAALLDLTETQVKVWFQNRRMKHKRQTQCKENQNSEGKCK
# HOXB9 [21] = target: HOXB9 (Homo sapiens, UniProt P17482 171-250)
# HOXB9 (Homo sapiens, UniProt P17482 171-250), sequence (P17482 171-250): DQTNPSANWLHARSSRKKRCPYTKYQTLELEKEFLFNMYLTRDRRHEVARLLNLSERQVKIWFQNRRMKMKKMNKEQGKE
# SIX6 [22] = target: T11, SIX6 (Homo sapiens, UniProt O95475 114-200, T139Q)
# T11 sequence: T3 sequence with T26Q, I54L
# SIX6 [23] = target: T12, SIX6 (Homo sapiens, UniProt O95475 114-200, T165A)
# T12 sequence: T3 sequence with T52A, I54L
# HOXA2 [24] = target: HOXA2 (Homo sapiens, UniProt O43364 129-215, R185K)
# HOXA2 (Homo sapiens, UniProt O43364 129-215, R185K), sequence (O43364 129-215 R185K): as the sequence (O43364 129-215 R185T) above, with T57K counted along it
# SIX6 [25] = target: T13, SIX6 (Homo sapiens, UniProt O95475 114-200, L167V)
# T13 sequence: T3 sequence with I54V
# SIX6 [26] = target: T14, SIX6 (Homo sapiens, UniProt O95475 114-200)
# T14 sequence: T3 sequence with I54L
# SIX6 [27] = target: T15, SIX6 (Homo sapiens, UniProt O95475 114-200, T165I)
# T15 sequence: T3 sequence with T52I, I54L
# HOXB9 [28] = target: HOXB9 (Homo sapiens, UniProt P17482 171-250, R186Q)
# HOXB9 (Homo sapiens, UniProt P17482 171-250, R186Q), sequence (P17482 171-250 R186Q): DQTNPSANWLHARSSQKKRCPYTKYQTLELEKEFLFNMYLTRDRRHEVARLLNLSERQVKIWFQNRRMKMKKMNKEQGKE
# HOXA2 [29] = target: HOXA2 (Homo sapiens, UniProt O43364 129-215, Y150S)
# HOXA2 (Homo sapiens, UniProt O43364 129-215, Y150S), sequence (O43364 129-215 Y150S): as the sequence (O43364 129-215 R185T) above, with Y22S, T57R counted along it
# HOXA2 [30] = target: HOXA2 (Homo sapiens, UniProt O43364 129-215)
# HOXA2 (Homo sapiens, UniProt O43364 129-215), sequence (O43364 129-215): as the sequence (O43364 129-215 R185T) above, with T57R counted along it
# PITX2 = PITX2 (Homo sapiens, UniProt Q99697 72-157)
# CRX (Homo sapiens, UniProt O43186 26-111), sequence (O43186 26-111): as the sequence (O43186 26-111 E42D) above, with D17E counted along it
sequence,measurement,setting,value
ACAGATTA,binding signal,CRX [1],"12.8 upbm affinity estimate (log intensity, higher = more binding, comparable within an allelic series)"
same,binding signal,VENTX [2],"10.5 upbm affinity estimate (log intensity, higher = more binding, comparable within an allelic series)"
same,binding signal,VENTX [3],"10.5 upbm affinity estimate (log intensity, higher = more binding, comparable within an allelic series)"
same,binding signal,CRX [4],"12.7 upbm affinity estimate (log intensity, higher = more binding, comparable within an allelic series)"
same,binding signal,VAX1 [5],"10 upbm affinity estimate (log intensity, higher = more binding, comparable within an allelic series)"
same,binding signal,VAX1 [6],"9.28 upbm affinity estimate (log intensity, higher = more binding, comparable within an allelic series)"
same,binding signal,CRX [7],"12.6 upbm affinity estimate (log intensity, higher = more binding, comparable within an allelic series)"
same,binding signal,VAX1 [8],"9.72 upbm affinity estimate (log intensity, higher = more binding, comparable within an allelic series)"
GGGGCCCC,binding signal,CRX [1],"8.9 upbm affinity estimate (log intensity, higher = more binding, comparable within an allelic series)"
same,binding signal,HOXB9 [9],"8.67 upbm affinity estimate (log intensity, higher = more binding, comparable within an allelic series)"
same,binding signal,SIX6 [10],"9.09 upbm affinity estimate (log intensity, higher = more binding, comparable within an allelic series)"
same,binding signal,SIX6 [11],"8.85 upbm affinity estimate (log intensity, higher = more binding, comparable within an allelic series)"
same,binding signal,ALX4 [12],"8.29 upbm affinity estimate (log intensity, higher = more binding, comparable within an allelic series)"
same,binding signal,SIX6 [13],"9 upbm affinity estimate (log intensity, higher = more binding, comparable within an allelic series)"
same,binding signal,SIX6 [14],"8.87 upbm affinity estimate (log intensity, higher = more binding, comparable within an allelic series)"
same,binding signal,SIX6 [15],"8.88 upbm affinity estimate (log intensity, higher = more binding, comparable within an allelic series)"
same,binding signal,SIX6 [16],"8.91 upbm affinity estimate (log intensity, higher = more binding, comparable within an allelic series)"
same,binding signal,SIX6 [17],"8.93 upbm affinity estimate (log intensity, higher = more binding, comparable within an allelic series)"
same,binding signal,ALX4 [18],"8.44 upbm affinity estimate (log intensity, higher = more binding, comparable within an allelic series)"
same,binding signal,SIX6 [19],"8.95 upbm affinity estimate (log intensity, higher = more binding, comparable within an allelic series)"
same,binding signal,HOXA2 [20],"7.49 upbm affinity estimate (log intensity, higher = more binding, comparable within an allelic series)"
same,binding signal,HOXB9 [21],"8.5 upbm affinity estimate (log intensity, higher = more binding, comparable within an allelic series)"
same,binding signal,SIX6 [22],"9.06 upbm affinity estimate (log intensity, higher = more binding, comparable within an allelic series)"
same,binding signal,CRX [4],"8.69 upbm affinity estimate (log intensity, higher = more binding, comparable within an allelic series)"
same,binding signal,SIX6 [23],"9.03 upbm affinity estimate (log intensity, higher = more binding, comparable within an allelic series)"
same,binding signal,HOXA2 [24],"10.2 upbm affinity estimate (log intensity, higher = more binding, comparable within an allelic series)"
same,binding signal,SIX6 [25],"8.99 upbm affinity estimate (log intensity, higher = more binding, comparable within an allelic series)"
same,binding signal,SIX6 [26],"8.93 upbm affinity estimate (log intensity, higher = more binding, comparable within an allelic series)"
same,binding signal,SIX6 [27],"8.97 upbm affinity estimate (log intensity, higher = more binding, comparable within an allelic series)"
same,binding signal,HOXB9 [28],"8.63 upbm affinity estimate (log intensity, higher = more binding, comparable within an allelic series)"
same,binding signal,HOXA2 [29],"10.5 upbm affinity estimate (log intensity, higher = more binding, comparable within an allelic series)"
same,binding signal,CRX [7],"8.38 upbm affinity estimate (log intensity, higher = more binding, comparable within an allelic series)"
same,binding signal,HOXA2 [30],"7.38 upbm affinity estimate (log intensity, higher = more binding, comparable within an allelic series)"
CGCACCGC,binding signal,CRX [1],"8.16 upbm affinity estimate (log intensity, higher = more binding, comparable within an allelic series)"
same,binding signal,SIX6 [10],"8.91 upbm affinity estimate (log intensity, higher = more binding, comparable within an allelic series)"
same,binding signal,SIX6 [11],"8.89 upbm affinity estimate (log intensity, higher = more binding, comparable within an allelic series)"
same,binding signal,ALX4 [12],"8.06 upbm affinity estimate (log intensity, higher = more binding, comparable within an allelic series)"
same,binding signal,SIX6 [13],"8.95 upbm affinity estimate (log intensity, higher = more binding, comparable within an allelic series)"
same,binding signal,SIX6 [14],"8.88 upbm affinity estimate (log intensity, higher = more binding, comparable within an allelic series)"
same,binding signal,SIX6 [15],"8.89 upbm affinity estimate (log intensity, higher = more binding, comparable within an allelic series)"
same,binding signal,SIX6 [16],"8.96 upbm affinity estimate (log intensity, higher = more binding, comparable within an allelic series)"
same,binding signal,SIX6 [17],"9 upbm affinity estimate (log intensity, higher = more binding, comparable within an allelic series)"
same,binding signal,ALX4 [18],"8.31 upbm affinity estimate (log intensity, higher = more binding, comparable within an allelic series)"
same,binding signal,SIX6 [19],"9.05 upbm affinity estimate (log intensity, higher = more binding, comparable within an allelic series)"
same,binding signal,SIX6 [22],"9.17 upbm affinity estimate (log intensity, higher = more binding, comparable within an allelic series)"
same,binding signal,CRX [4],"8.2 upbm affinity estimate (log intensity, higher = more binding, comparable within an allelic series)"
same,binding signal,SIX6 [23],"8.98 upbm affinity estimate (log intensity, higher = more binding, comparable within an allelic series)"
same,binding signal,SIX6 [25],"8.96 upbm affinity estimate (log intensity, higher = more binding, comparable within an allelic series)"
same,binding signal,SIX6 [26],"8.97 upbm affinity estimate (log intensity, higher = more binding, comparable within an allelic series)"
same,binding signal,SIX6 [27],"8.85 upbm affinity estimate (log intensity, higher = more binding, comparable within an allelic series)"
same,binding signal,CRX [7],"8.26 upbm affinity estimate (log intensity, higher = more binding, comparable within an allelic series)"
AGATTAGC,binding signal,CRX [1],"13 upbm affinity estimate (log intensity, higher = more binding, comparable within an allelic series)"
same,binding signal,VENTX [2],"10.5 upbm affinity estimate (log intensity, higher = more binding, comparable within an allelic series)"
same,binding signal,VENTX [3],"10.4 upbm affinity estimate (log intensity, higher = more binding, comparable within an allelic series)"
same,binding signal,CRX [4],"13.1 upbm affinity estimate (log intensity, higher = more binding, comparable within an allelic series)"
same,binding signal,PITX2,"12.5 upbm affinity estimate (log intensity, higher = more binding, comparable within an allelic series)"
same,binding signal,CRX [7],"12.7 upbm affinity estimate (log intensity, higher = more binding, comparable within an allelic series)"
